# Assay outcomes deposited in PubChem BioAssay by several laboratories.
# An excerpt weighted towards active compounds, which were near 1.5% of everything screened.
# CCHF vOTU inh-1: blocks the CCHF virus ovarian tumor domain protease. CCHFV vOTU protease, Pep-AMC fluorescence. 370,000 tested, 0.55% active. inhibition, % at 11.5 µM; also: 0% = vehicle wells with enzyme and 100% = no enzyme wells
# TcdB GH inh: TcdB glycohydrolase inhibition; AID 652162; inhibition, % at 9.99 µM; 350,000 tested, 0.24% active; P18177; TcdB glycohydrolase enzymatic assay, plate reader; in the data active = inhibition above about 10%
# Vc quorum ag: inducers of Vibrio cholerae quorum light production without autoinducers; V. cholerae BH1578 lux reporter, luminescence, 6 h; activation, % at 18.7 µM; 350,000 tested, 0.16% active; in the data active = activation mostly above about 9.7%, no sharp cut-off
# VHR inh abs: inhibitors of human VHR1 phosphatase (DUSP3) | P51452 | recombinant VHR phosphatase, pNPP absorbance | inhibition, % at 13.3 µM | 290,000 tested, 0.52% active; in the data active = inhibition above about 50%
# SSB-PriA inh: blocks PriA binding to SSB C-terminal tail; inhibition, % at 33 µM; AlphaScreen SSBct-PriA binding, biotinylated peptide; 430,000 tested, 0.6% active; AID 1272365; in the data active = inhibition mostly above about 37%, no sharp cut-off; inactive = mostly below about 20%;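 also: plate controls were negative control peptide for no effect and reference peptide for full effect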
# PrPC surface inh: reduces human prion protein on the cell surface; 370,000 tested, 0.43% active; cell surface PrPC, TR-FRET read-out; inhibition, % at 13.8 µM; P04156; AID 720596; in the data active = inhibition above about 24%; also: 0% = median of the test wells and 100% = reference compound wells
# CCHF vOTU inh-2: confirmation of CCHF virus vOTU protease inhibitors. AID 686976. 1,900 tested, 17% active. inhibition, % at 11.5 µM. shares compounds with CCHF vOTU inh-1. Recombinant CCHFV vOTU, Pep-AMC fluorescence
# * = called active by the depositor; i = inactive; nt = not tested or not shown. Rule as the data show it, unless noted: active = inhibition above about 30%; inactive = the rest.
SMILES,CCHF vOTU inh-1,TcdB GH inh,Vc quorum ag,VHR inh abs,SSB-PriA inh,PrPC surface inh,CCHF vOTU inh-2
O=C(CN1CCN(CC(O)c2cccs2)CC1)NCc1ccco1 (centres undefined),nt,nt,nt,nt,-3,nt,nt
C=CCn1c(NC(=O)c2ccccc2Cl)c(C#N)c2nc3ccccc3nc21,82*,nt,0,33,34,1,45*
CCOc1ccc(NC(=O)C(=O)NCc2ccncc2)cc1,-7,0,0,43,-7,8,nt
CC1(OC(=O)C2CCCC2)C(=O)C=C2C=C(c3ccsc3)N(CCCCO)C=C2C1=O (centres undefined),30*,-2,1,22,-11,-16,34*
COc1cccc(C(=O)Nn2cnc3c(cnn3-c3ccc(C)c(C)c3)c2=O)c1OC,nt,nt,nt,nt,-7,nt,nt
C[n+]1cccc2cccc([O-])c21,58*,-2,-1,18,1,-7,96*
CC1Cc2ccccc2N1C(=O)COC(=O)c1ccc([N+](=O)[O-])o1 (centres undefined),39*,0,i,nt,9,-26,10
O=C(COC(=O)COc1ccccc1Cl)Nc1ccccc1OC(F)F,33*,nt,i,19,-13,-4,-3
CCNC(=O)N1CC(S(=O)(=O)c2ccc(F)cc2)C1,nt,nt,nt,nt,-13,nt,nt
O=[N+]([O-])c1ccc(N2CCS(=O)(=O)CC2)c2ncccc12,nt,nt,nt,nt,29,nt,nt
Cc1cc(=O)n(-c2ccc(O)cc2)[nH]1,27,nt,1,21,-8,1,nt
CCCN1CCCc2cc(CCNC(=O)COc3ccc(C)cc3)ccc21,nt,nt,nt,nt,64,nt,nt
Cc1nc(C)c(C(=O)OC2CN(c3nc4c(Cl)cccc4s3)C2)s1,nt,nt,nt,nt,-12,nt,nt
Cc1nc(N2CCOCC2)nc(N2CCCC2)c1[N+](=O)[O-],4,nt,0,-7,7,-1,nt
CC(C)CC(=O)NC(=S)Nc1ccccc1N1CCCC1,31*,0,0,-6,-5,1,12
O=C(NCc1ccc(F)cc1)c1ccc(S(=O)(=O)Nc2cccc(C(F)(F)F)c2)cc1,30*,nt,0,6,-1,17,-11
CCCCn1c(NC(=O)c2ccco2)c(C(=O)OCC)c2nc3ccccc3nc21,55*,nt,-1,-1,5,-10,-97
CCCCCCCCCC(=O)N[C@@H]1c2cc(OC)c(OC)cc2C[C@H]1O,31*,2,-2,nt,-9,-4,-1
CCOc1ccc(-n2ccnc2SCC(=O)N2CCCc3ccccc32)cc1,4,1,0,3,25,5,nt
CCS(=O)(=O)c1ccc(C(=O)Nc2ccc(SC)cc2)cc1,nt,nt,nt,nt,-1,nt,nt
C[C@H]1CNCCN1c1ccc(N2CC[C@@H](O)C2)c(C#N)c1,34*,-24,nt,nt,nt,-2,-20
CCCCn1c(NC(=O)c2ccc(Br)o2)c(S(=O)(=O)c2ccccc2)c2nc3ccccc3nc21,60*,nt,0,-2,4,11,-29
CCCCNC(=O)C(NC(=O)Cc1cc(C(F)(F)F)cc(C(F)(F)F)c1)C(=O)c1ccccc1 (centres undefined),30*,0,nt,nt,nt,-7,1
CC(C)C1OC(CCc2ccccc2)Cc2[nH][nH]c(=O)c21 (centres undefined),33*,1,nt,nt,nt,4,6
CCC(=O)Nc1ccc(NC(=O)c2ccc3c(c2)OCO3)cc1,-8,nt,8,0,1,5,nt
SMILES,CCHF vOTU inh-1,TcdB GH inh,Vc quorum ag,VHR inh abs,SSB-PriA inh,PrPC surface inh,CCHF vOTU inh-2
CC(=O)N1CC(C(=O)Nc2ccc(S(C)(=O)=O)cc2)C1,nt,nt,nt,nt,-9,nt,nt
COc1ccc(Cl)cc1NC(=O)Nc1cn(C)c2ccccc12,nt,nt,nt,nt,1,nt,nt
CC1C/C(=C\c2ccccc2[N+](=O)[O-])c2nc3ccccc3c(C(=O)O)c2C1 (centres undefined),32*,-4,-6,26,-6,-9,-10
CN(C)S(=O)(=O)N1CCCN(S(=O)(=O)N(C)C)CC1,44*,nt,0,0,3,-1,-10
O=c1c(O[C@@H]2O[C@H](CO)C(O)C2O)c(-c2ccc(O)c(O)c2)oc2cc(O)cc(O)c12 (some centres undefined),nt,nt,i,nt,12,nt,nt
CCc1ccccc1NC(=O)c1ccc(S(=O)(=O)c2ccc(C)c(C)c2)nc1,nt,nt,nt,nt,-11,nt,nt
O=c1cc(-c2ccc(O)c(O)c2)oc2c1ccc1ccccc12,34*,0,i,nt,-14,-1,6
O=C(Cc1cc(-c2cccs2)on1)N1CCCC1,nt,nt,nt,nt,3,nt,nt
COC(CNC(=O)c1ccc2c3c(onc13)-c1ccccc1C2=O)OC,78*,1,0,4,12,-57,48*
CCOc1cc(Br)cc(C(c2c(C(=O)O)[nH]c3ccccc23)c2c(C(=O)O)[nH]c3ccccc23)c1O,43*,0,-2,6,-10,5,22
CN1CCCc2cc(CCNC(=O)Cc3cccs3)ccc21,nt,nt,nt,nt,42,nt,nt
Cc1ccc2c(c1)sc(=NC(=O)c1ccc([N+](=O)[O-])s1)n2C,nt,nt,nt,nt,3,nt,nt
Cc1cccc(Oc2cc(NC(=O)Cn3cnc([N+](=O)[O-])n3)cc([N+](=O)[O-])c2)c1,33*,nt,0,1,25,-15,-3
Cc1cc(C(=O)NN)c2cc(Br)ccc2n1,19,-1,-7,0,0,12,nt
COC(=O)c1nc(-c2ccc3c(n2)C(=O)C(N)=C(OC)C3=O)c(N)c(-c2ccc(OC)c(OC)c2O)c1C,37*,0,12,0,28,-1,106*
Oc1cc(NCCc2cccnc2)cc2cccnc12,41*,1,-1,nt,85*,-11,13
COC(=O)c1c(C)oc2c1cc(NS(=O)(=O)c1ccc(C(=O)O)cc1)c1ccccc12,38*,-1,0,17,-1,-9,-8
O=C(CSc1nnc2ccc3ccccc3n12)NC[C@H]1CCCO1,nt,nt,nt,nt,-24,nt,nt
CCOCC(=O)Nc1nc2ccccc2s1,-4,nt,i,-1,-15,7,nt
CC(=O)NS(=O)(=O)c1ccc(Nc2ccc([N+](=O)[O-])c3nonc23)cc1,30*,1,i,4,-5,-51,13
CNC(=O)C[C@@H]1CC[C@H]2[C@@H](COc3ccc(NS(=O)(=O)c4ccccc4C)cc3C(=O)N2C)O1,nt,8,nt,nt,nt,nt,nt
CCOc1cc(/C=N/Nc2nnc(C)n2N)ccc1OC(C)=O,86*,1,-1,-13,nt,-4,-13
CCN(c1ccc(NC(=O)COC(=O)C2CCN(c3ccc(C(F)(F)F)cn3)CC2)cc1)C(C)C,30*,-1,i,nt,29,5,23
